A selection: hits, their analogues and other compounds. The true share with any hit is near 2.4%.
D2 PAM-1: positive allosteric modulators of human D2 dopamine receptor; P14416; potentiation, % (no concentration beside the values); hit rate 0.23% among 360,000; DiscoveRx D2 beta-arrestin cells, luminescence, 90 min; 100% = 57 uM dopamine signal; in the data active means potentiation above about 50%; inconclusive means mostly about 30% to 49%
Target sequence (P14416 whole entry, looked up): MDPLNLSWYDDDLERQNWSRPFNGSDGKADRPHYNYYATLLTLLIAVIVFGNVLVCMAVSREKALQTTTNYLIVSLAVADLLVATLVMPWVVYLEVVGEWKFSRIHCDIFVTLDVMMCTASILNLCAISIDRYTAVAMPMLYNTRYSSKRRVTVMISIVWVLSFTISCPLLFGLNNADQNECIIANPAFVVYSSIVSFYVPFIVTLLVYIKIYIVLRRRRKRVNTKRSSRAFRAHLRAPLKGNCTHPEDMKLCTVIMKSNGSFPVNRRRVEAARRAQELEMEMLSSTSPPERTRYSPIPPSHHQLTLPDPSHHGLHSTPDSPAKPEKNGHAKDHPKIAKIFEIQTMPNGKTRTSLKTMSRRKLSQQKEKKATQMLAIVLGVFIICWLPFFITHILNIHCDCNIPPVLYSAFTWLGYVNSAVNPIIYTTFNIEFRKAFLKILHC
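D2 cells co-treated with compound plus 50 nM dopamine (EC20) for 90 min at 37 deg C to detect potentiation. Beta-arrestin recruitment was read as enzyme-fragment luminescence after 1 h at ambient temperature. Full response was set by 57 uM dopamine.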
D2 ag-1: activates the human D2 dopamine receptor; HEK293 T-REx D2 cells, calcium flux agonist mode; hit rate 0.53% among 340,000; activation, % at 2 µM; P14416;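 active means activation over 3 SD above normal in the single-dose calcium agonist read, cut at about 30% in these data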; further: 0% is about no effect
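HEK293 Trex D2 cells, tetracycline-induced, o/n 30 C 5% CO2; no-wash Ca dye, RT 30–90 min; 10-cycle baseline, 23 nl cpd added, kinetic Ca read 180 s; agonist hits = positive Ca response.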
D2 PAM-2: positive allosteric modulators of human D2 dopamine receptor. potentiation, % at 10 µM. HEK293 T-REx D2, calcium flux, EC20 dopamine potentiation. hit rate 0.34% among 340,000;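 active means potentiation over 3 SD above the plate norm, cut at about 30% in these data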; further: 0% is about no effect
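Potentiation of an EC20 dopamine calcium response measured kinetically over 180 s, after a preceding 180 s compound-only read flagging agonists. Cells: inducible Hek293 Trex D2 line, 4000/well, cultured overnight at 30 C before dye loading.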
D2 ag-2: human D2 receptor agonism in beta-arrestin assay; hit rate 0.084% among 360,000; P14416; activation, % (test concentration not listed); DiscoveRx PathHunter D2 beta-arrestin, luminescence, 90 min; 100% = 57 uM dopamine signal; in the data active means activation above about 40%; inconclusive means between about 15% and that limit
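Agonist mode: compounds alone added to overnight-plated D2 PathHunter cells for 90 min at 37 C, with 57 uM final dopamine (EC100) defining full response. Beta-arrestin recruitment detected by chemiluminescent reagent, read after 1 h at ambient temperature.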
D2 antag: antagonists of human D2 dopamine receptor | hit rate 2% among 340,000 | HEK293 TREx D2 cells, calcium flux, dopamine EC80 | P14416 | inhibition, % at 10 µM; in the data active means inhibition above about 30%; inactive means below that, where a call was filed; further: 0% is about no effect
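Cells plated overnight at 30 C with tetracycline; no-wash calcium dye, 30–90 min RT; 10 s baseline; compound pinned; 180 s read; EC80 dopamine added; another 180 s read.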
* marks the source's active call; other numbers are inactive results; u = inconclusive; x = no result given; ! = not confirmed by another sample.

SMILES | D2 PAM-1 | D2 ag-1 | D2 PAM-2 | D2 ag-2 | D2 antag
O=C(NC1CC2CCCC(C1)N2Cc1ccc(F)cc1)c1ccc(F)cc1 (configuration not stated) | -75 | 1 | -22 | -9 | 75*
COc1ccc2c(c1)cc1c(=O)n(CC(=O)NC3CCCCC3)nc(C)n12 | x | 0 | -2 | x | x
CCC(C)Oc1cccc(C(=O)Nc2ccccc2N2CCOCC2)c1 (configuration not stated) | -1 | 0 | 3 | 1 | -2
CCn1c(C)c(C2N3CC4(C)CN2CC(CC)(C3)C4=O)c2ccccc21 (configuration not stated) | x | -1 | 1 | x | x
Cc1ccc(S(=O)(=O)N2CCN(CC(=O)N3CCOCC3)CC2)cc1 | -3 | 0 | 10 | -8 | -6
CC(NC(=O)COc1cccnc1[N+](=O)[O-])c1ccc(F)cc1 (configuration not stated) | -1 | 0 | 34* | 2 | 0
CCOc1ccccc1NC(=O)C1CCCN(S(=O)(=O)c2cccs2)C1 (configuration not stated) | x | 0 | -5 | x | x
CC12C(=O)N(c3cccc4cccnc34)C(=O)C1C1C=CC2C1 (configuration not stated) | -3 | -1 | -2 | 0 | -5
CC(CCc1ccccc1)NC(=O)c1ccc(C(=O)NC(C)CCc2ccccc2)cc1 (configuration not stated) | -14 | 0 | 13 | 0 | -3
C1=CC2c3ccccc3NC(c3ccncc3)C2C1 (configuration not stated) | 70* | 1 | 3 | 14 | -16
COc1cc(Cl)c(C)cc1NC(=O)Cn1cnc2sc(C)c(S(=O)(=O)N3CCCCC3)c2c1=O | x | x | 1 | x | x
O=C(Nc1ccccc1N1CCCC1)c1cc2ccccc2o1 | -28 | 0 | x | -5 | -6
Cc1ccc(NC(=O)Nc2nc(-c3ccc(C)s3)cs2)cc1 | 0 | 1 | 45* | 3 | -11
O=C(c1cc2ccccc2o1)N1CCOCC1 | -16 | 0 | -13 | -3 | 2
O=C1C(=Cc2ccncc2)CCCc2ccccc21 | -10 | x | x | -4 | x
CCCCCCn1c(=O)[nH]c2nc3cc(N)ccc3nc2c1=O | 60* | 85* | 3 | 6 | 32*
Cn1c(CN2CCN(c3ccccc3NS(C)(=O)=O)CC2)nc2ccccc21 | -24 | 1 | -18 | -4 | 33*
CC(C)(C)NC(=O)C(c1ccco1)N(C(=O)c1csnn1)c1ccccc1 (configuration not stated) | -7 | -1 | 36* | -2 | 0
CCC(Sc1ncc(S(=O)(=O)c2ccc(C)cc2)c(=O)[nH]1)C(=O)Nc1cc(C)ccc1C (configuration not stated) | x | -1 | -1 | x | x
CCCN1CCN(CCCNC(=O)c2cc3c(=O)[nH]c4ccc(C)cc4c3s2)CC1 | -10 | -1 | -7 | -3 | 43*
CS(=O)(=O)c1nc(-c2cccs2)cc(C(F)(F)F)n1 | x | 2 | 1 | x | 9
Cc1nc([N+](=O)[O-])c(Br)n1CC(=O)c1cccc([N+](=O)[O-])c1 | 5 | 0 | 25 | 6 | -9
C/C(=N\N=C1/SC(CC(=O)O)C(=O)N1c1ccccc1)c1ccc(C)cc1 (configuration not stated) | -6 | -3 | -15 | -2 | 30*
CN1CCN(c2ccccc2NC(=O)COc2ccc(Cl)cc2)CC1 | -31 | 0 | -6 | -1 | 30*
COc1cc(C(=O)O/N=C(\N)c2cccc([N+](=O)[O-])c2)cc(OC)c1OC | 55* | 0 | 15 | u | 2
SMILES | D2 PAM-1 | D2 ag-1 | D2 PAM-2 | D2 ag-2 | D2 antag
COc1cccc(C2/C(=C(\O)c3ccc4c(c3)OCCO4)C(=O)C(=O)N2Cc2cccnc2)c1 (configuration not stated) | -5 | 0 | -10 | -3 | 31*
CN(CCC1CCOCC1)C(=O)c1cc(COc2c(F)cccc2F)on1 | 3 | 1 | 2 | 2 | 31*
COC(=O)Nc1nnc(Cc2ccccc2)s1 | -7 | -1 | 7 | -1 | -9
CCn1c2ccccc2c2cc(/C=N/NC(=O)c3ccccc3C)ccc21 | -9 | -1 | -4 | -6 | 36*
c1csc(C(c2nnnn2C2CCCC2)N2CCCC3(CCCCC3)C2)c1 (configuration not stated) | -2 | 0 | 7 | 0 | 31*
Cn1nc(-c2ccc(Cl)cc2)c2cc(C(=O)N3CCOCC3)sc21 | -3 | 0 | 10 | 1 | 31*
CCOC(=O)C1(CCOc2ccccc2)CCN(Cc2ccc(O)c(OCC)c2)CC1 | -26 | 0 | -14 | 8 | 39*
O=C(CCCN1Cc2ccccc2C1)c1ccc(F)cc1 | -23 | 0 | -6 | -3 | 79*
